Reference: PubChem BioAssay
Active and inactive are the calls of the source.

Tests used:
Albumin (Bos taurus) = Albumin (Bos taurus) (UniProt P02769); experiment: bovine serum albumin binders on microarray, profiling panel, artefact control for SMM control protein annotation, biochemical, small-molecule microarray, Alexa647 label, 635/667 nm fluorescence (AID 1118); details: BSA-A647 binding, fluorescence 635 nm, higher = more signal;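 note: score merges 667 nm emission intensity and signal-to-noise per printed compound spot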
Chain of Albumin (Bos taurus) (P02769 whole entry, looked up): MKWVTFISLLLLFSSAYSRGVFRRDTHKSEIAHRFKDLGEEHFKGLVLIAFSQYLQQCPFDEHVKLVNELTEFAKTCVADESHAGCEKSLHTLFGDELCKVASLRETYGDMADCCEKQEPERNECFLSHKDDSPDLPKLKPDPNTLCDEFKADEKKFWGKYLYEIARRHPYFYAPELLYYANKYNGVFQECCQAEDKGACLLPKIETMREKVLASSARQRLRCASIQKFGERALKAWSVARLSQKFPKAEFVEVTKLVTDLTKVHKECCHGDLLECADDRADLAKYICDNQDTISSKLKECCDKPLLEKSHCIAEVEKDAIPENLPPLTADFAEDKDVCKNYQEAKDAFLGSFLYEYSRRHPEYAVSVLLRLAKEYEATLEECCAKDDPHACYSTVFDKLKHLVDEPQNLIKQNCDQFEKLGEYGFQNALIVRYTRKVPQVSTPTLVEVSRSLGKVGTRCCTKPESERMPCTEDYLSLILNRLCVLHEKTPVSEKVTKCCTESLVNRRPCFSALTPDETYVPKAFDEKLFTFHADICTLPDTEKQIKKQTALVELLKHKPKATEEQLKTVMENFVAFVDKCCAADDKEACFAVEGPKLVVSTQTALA

[1] = small-molecule microarray binders of probe aXIP, primary screen, biochemical, NeuroSMM set, 635/667 nm fluorescence (AID 1119); details: higher = more signal, called active from +8 up or from −8 down;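 note: probe is the protein aXip251-270 applied at 1 µg/mL to compound-printed slides; binding of probe to printed compounds measured as 667 nm fluorescence plus signal to noise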
[2] = small-molecule binders of probe aNOTCH3, primary screen, biochemical, small-molecule microarray, 635/667 nm fluorescence (AID 1120); details: higher = more signal;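 note: probe is a biotin-tagged antibody raised against NOTCH3 rather than NOTCH3 protein; score merges spot fluorescence near 667 nm with spot signal to noise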
[3] = small-molecule binders of probe aNOTCH2, primary screen, biochemical, small-molecule microarray, 635/667 nm fluorescence (AID 1121); details: higher = more signal;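 note: score merges feature fluorescence read at 667 nm with its signal to noise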
[4] = target: Carbonic anhydrase 2 (Homo sapiens) (UniProt P00918); experiment: CAII small-molecule binders, profiling panel, biochemical, small-molecule microarray, Alexa647-labelled CAII (AID 1122); details: CAII-A647 binding fluorescence, higher = more signal
[5] = COS7 lysate on small-molecule microarray, probe aHis, 635 nm (AID 1123); details: COS7 cell lysate, fluorescence, higher = more signal;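 note: z-score combines 667nm fluorescence intensity with signal-to-noise per printed compound spot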
[6] = compound binding in COS7 lysate, probe aLAP1, primary screen, cell lysate, small-molecule microarray (AID 1124); details: probe aLAP1, fluorescence, higher = more signal;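 note: lysate comes from COS7 cells expressing LAP1 and is applied at 0.3 µg/mL; score merges spot fluorescence near 667 nm with signal-to-noise over triplicate slides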
Sam68 (KHDRBS1) = experiment: Sam68 small-molecule binders, primary screen, biochemical, small-molecule microarray, 635 nm fluorescence (AID 1125); details: small-molecule microarray binding, higher = more signal;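 note: score merges 667 nm channel intensity with signal to noise over triplicate slides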
[7] = tested on: Chordin-like protein 2 (CHRDL2); experiment: CHRDL2 small-molecule binders, primary screen, biochemical, small-molecule microarray, 635 nm fluorescence (AID 1126); details: small-molecule microarray binding, fluorescence 635 nm; higher = more signal;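 note: printed compound slides probed with Chrdl2 protein at 4 µg/mL for 1 h at 4 C; score merges 667 nm emission intensity with signal to noise over three replicate slides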
[8] = target: Concanavalin-A (Canavalia ensiformis) (UniProt P02866); experiment: ConA small-molecule binders, primary screen, artefact control for SMM control protein annotation, biochemical, small-molecule microarray, Alexa647 label, 635 nm (AID 1127); details: ConA-A647 binding fluorescence, higher = more signal;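 note: z combines 667 nm emission intensity with signal-to-noise across three replicate slides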
Chain of Concanavalin-A (Canavalia ensiformis) (P02866 whole entry, looked up): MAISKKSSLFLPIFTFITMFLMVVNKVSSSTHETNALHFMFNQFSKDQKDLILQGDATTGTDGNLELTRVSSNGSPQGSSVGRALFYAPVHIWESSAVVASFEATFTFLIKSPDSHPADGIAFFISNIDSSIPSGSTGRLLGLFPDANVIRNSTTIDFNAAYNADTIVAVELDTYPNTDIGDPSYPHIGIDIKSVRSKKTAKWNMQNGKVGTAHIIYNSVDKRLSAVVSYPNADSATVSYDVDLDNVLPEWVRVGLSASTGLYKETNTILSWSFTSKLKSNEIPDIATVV

| SMILES | composite z-score (Albumin (Bos taurus)) | composite Z-score [1] | composite z-score [2] | composite z-score [3] | composite z-score [4] | composite z-score [5] | composite z-score [6] | composite z-score (Sam68 (KHDRBS1)) | composite z-score [7] | composite z-score [8] |
| --- | --- | --- | --- | --- | --- | --- | --- | --- | --- | --- |
| Cc1ccc(F)cc1S(=O)(=O)N[C@@H]1CCN(Cc2ccc3c(c2)OCO3)C1 | 0.167 | -0.0662 (inactive) | -0.129 | -0.147 | 0.0085 | -0.702 | 0.0521 | -0.148 | 0.0213 | -0.319 |
| COc1cc2c(cc1O)C(C1CC1)N(Cc1ccc([N+](=O)[O-])o1)CC2 (stereo not given) | 0.959 | 0.676 (inactive) | 0.0159 | -0.0826 | 0.717 | 1.42 | 1.03 | 0.835 | -0.465 | 0.934 |
| COc1ccc(NN2C(C(O)c3ccc(OC)cc3)C=CC3C(=O)N(C4CCCCC4)C(=O)C32)cc1 (stereo not given) | 0.828 | 0.297 (inactive) | 0.124 | -0.0037 | 0.405 | 1.1 | 0.0023 | 1.28 | -0.138 | 0.872 |
| O=C1NC(=O)C2C1C=CC(C(O)c1cccc(O)c1)N2Nc1ccc(Cl)cc1Cl (stereo not given) | 0.33 | -0.136 (inactive) | -0.0043 | 0.0592 | 0.757 | 1.4 | -0.452 | -1.81 | -0.474 | -0.0019 |
| CC(=O)NCCCC[C@@H]1NC(=O)[C@@H]2C[C@H](C(=O)NCCCCCC[N+](C)(C)C)[C@H](c3ccc(O)cc3)N2C1=O | -0.78 | 0.0461 (inactive) | -0.0611 | -0.0173 | 0.188 | 1.17 | -0.414 | 0.992 | 0.965 | 0.301 |
| CCCC[C@@H]1C[C@H]1[C@@H](NC(=O)c1ccc(C(F)(F)F)cc1)c1ccc(C(=O)OC)cc1 | 0.0711 | 0.0888 (inactive) | 0.0501 | -0.0347 | 0.441 | 1.27 | 1.25 | 0.504 | 1.27 | 0.441 |
| C=CC[C@@]12N=C(c3ccc(OCCCO)cc3)O[C@@H]1c1ccccc1N(Cc1ccccc1)C2=O | 0.0349 | 0.407 (inactive) | 0.405 | 0.14 | 0.463 | 3.15 | 0.532 | 1.3 | 1.43 | 1.02 |
| CN(C)CCCNC(=O)[C@@]1(Cc2ccccc2I)c2ccccc2C(=O)N(Cc2ccccc2)[C@H]1c1ccc(CO)cc1 | -0.6 | -0.307 (inactive) | -0.467 | -0.247 | 0.362 | 3.21 | 1.41 | 1.3 | 0.613 | 1.09 |
| CCOC(=O)C1=CC[C@@H](c2ccccc2Cl)N(S(=O)(=O)c2ccc(C)cc2)[C@H]1c1cccc(OC)c1 | 0.453 | -0.161 (inactive) | -0.014 | -0.115 | 0.304 | 0.878 | -0.151 | 0.371 | -0.0126 | 0.577 |
| CO[C@H]1O[C@H](CO)[C@@H](OC(=O)Nc2ccccc2)[C@@H]2OC(=O)[C@H](Cc3ccccc3)C/C=C/C[C@@H](Cc3ccccc3)C(=O)O[C@@H]12 | 0.548 | 1.96 (inactive) | 0.177 | 0.371 | 0.559 | 1.28 | 0.597 | 0.921 | 0.152 | 0.628 |
| [N-]=[N+]=NCc1ccccc1C[C@]1(C(=O)O)COC(c2ccc(OCCCO)cc2)=N1 | 0.748 | -0.496 (inactive) | -0.0525 | -0.14 | 0.805 | -0.0577 | -0.369 | -0.91 | -2.26 | -0.927 |
| O=C1N(CCS(=O)(=O)c2ccccc2)c2ccccc2[C@@H]2OC(c3ccc(OCCCO)cc3)=N[C@]12CCS(=O)(=O)c1ccccc1 | 0.929 | 0.759 (inactive) | 0.0496 | 0.0684 | 0.503 | 2.8 | 1.21 | 1.29 | 1.1 | 1.15 |
| COC(=O)[C@@]1(Cc2ccccc2)[C@@H]2[C@@H](CC(=O)[C@H]2CC(=O)C(=O)N(C)C)CN1C(=O)c1ccccc1 | 0.579 | -0.077 (inactive) | -0.0288 | -0.0928 | 0.838 | 2.87 | 0.712 | -0.125 | -0.641 | 0.596 |
| COCC(=C=CC[C@@H](O)c1cccc(OCCO)c1)C[C@@H](O)COCc1ccccc1 | 0.809 | -1.85 (inactive) | 0.381 | 0.121 | 0.552 | 3.68 | 0.684 | 0.92 | -0.69 | 0.132 |
| CCCCN1CC=CC23O[C@@H]4C=CCOC(=O)[C@@H]4[C@H]2C(=O)N(CCO)[C@@H]3C1=O (stereo not given in full) | -0.852 | -0.483 (inactive) | 0.177 | -0.185 | 0.85 | -0.291 | -0.217 | -0.779 | -1.68 | -1.09 |
| C=C(CC1([C@@H](NP(=O)(c2ccccc2)c2ccccc2)[C@H]2C[C@@H]2CCN(C(=O)OCC)S(=O)(=O)c2ccc(C)cc2)CC1)c1ccccc1 | 0.963 | 0.39 (inactive) | 0.6 | 0.354 | 0.355 | 2.65 | 0.319 | 0.981 | -0.845 | 0.74 |
| [N-]=[N+]=Nc1ccccc1[C@@H]1OC(c2ccc(OCCCO)cc2)=N[C@]1(Cc1ccccc1)C(N)=O | 0.503 | -0.0189 (inactive) | 0.0694 | -0.0149 | 0.724 | 1.07 | -0.247 | 0.495 | -0.178 | 0.0171 |
